Data from PubChem BioAssay AID624255 (Broad Institute, 2012).
Screen size: about 77,000 compounds; about 4,600 (6%) were called active. Roughly 1% stayed inconclusive and do not appear here.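 The calls were made as follows: active = mean inhibition above about 93%, with at least 55% of replicates each passing it (limit read from the data, passing the limit was not always enough); inconclusive = only one of those two conditions holds; inactive = neither condition holds.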 For the sample, actives were picked, then their nearest neighbours and some compounds at random.

Assay: T. cruzi intracellular proliferation inhibitors, primary screen, cell-based, beta-gal Tulahuen parasites, NIH3T3 host, luminescence (AID 624255)
Settings: T. cruzi beta-gal in NIH3T3, GalScreen luminescence, 90 h; at 8.34 µM; active compounds read high

inhibition, active:
C[C@H](CO)N1C[C@H](C)[C@H](CN(C)C(=O)Nc2ccc3c(c2)OCO3)Oc2ncc(C#Cc3cccc(F)c3)cc2C1=O 100%
C[C@@H]1CN([C@H](C)CO)S(=O)(=O)c2ccc(C#CCC3CCCC3)cc2O[C@H]1CN(C)C(=O)CC1CC1 119%
Cc1cccc(-c2ccc([C@@H]3[C@@H](CO)N4CCCCN(S(=O)(=O)c5cccs5)C[C@H]34)cc2)c1 118%

inhibition, inactive:
O=C(NCc1cccc(F)c1)[C@H]1[C@H](CO)[C@H]2Cn3c(cccc3=O)[C@@H]1N2 23.3%
O=C(Nc1cccc(F)c1)N[C@@H]1CC[C@@H](CCn2cc(Cc3ccccc3)nn2)O[C@@H]1CO 42.3%
O=S(=O)(c1ccccc1)N1CCCCN2[C@H](C1)[C@H](c1ccc(-c3ccccc3)cc1)[C@@H]2CO 94.7%
N#C[C@@H]1[C@@H](c2ccccc2)[C@@H](CO)N1C(=O)c1cc(Cl)cc(Cl)c1 90.7%
CCCNC(=O)N1[C@@H]2c3ccc(-c4ccccc4OC)c(=O)n3C[C@H]1[C@H](CO)[C@H]2C(=O)N(C)C 1.54%
CO[C@H]1CN(C)C(=O)c2ccc(NC(C)=O)cc2OC[C@H](C)N(C(=O)c2ccccc2)C[C@H]1C -19.6%
O=C(NCC1CC1)[C@@H]1[C@@H](CO)[C@@H]2Cn3c(ccc(C4=CCCC4)c3=O)[C@H]1N2CCC(F)(F)F -0.412%
COc1ccc(S(=O)(=O)Nc2ccc3c(c2)CC(=O)N([C@H](C)CO)C[C@@H](C)[C@H](CN(C)S(=O)(=O)c2c(C)noc2C)O3)cc1 -5.62%
Cc1ccc(S(=O)(=O)Nc2ccc3c(c2)C(=O)N([C@H](C)CO)C[C@@H](C)[C@@H](CN(C)C(=O)CCC(F)(F)F)OCCCC[C@@H](C)O3)cc1 47.6%
O=C(NCC[C@@H]1CC[C@@H](NC(=O)c2ccccc2F)[C@H](CO)O1)c1ccc2c(c1)OCO2 20.7%
COCC(=O)N1C[C@@H](C)[C@H](OC)CN(C)C(=O)c2cc(NC(=O)c3cc(C)on3)ccc2OC[C@@H]1C 60.6%
COC(=O)C[C@@H]1CC[C@@H]2[C@H](COc3ccc(NC(=O)c4ccccc4OC)cc3C(=O)N2C)O1 44.4%
C[C@@H]1CN([C@@H](C)CO)C(=O)c2cc(-c3ccc(F)cc3)cnc2O[C@H]1CN(C)C(=O)c1ccncc1 64.3%
COc1ccc(-c2cn(CC[C@@H]3CC[C@@H](NS(=O)(=O)c4ccccc4C)[C@H](CO)O3)nn2)cc1 -38.7%
